# Results reported in the supplement of paper PMC6897291.
# Test system: U-2932
# Assay: growth inhibition by drug alone (1 - RLU/untreated control) (fraction); higher = stronger inhibition
# Conditions: 177Lu-lilotomab satetraxetan 0 ug/ml
# Description: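 U-2932 ABC-DLBCL cells were pretreated or not for 18 h with 1 ug/ml 177Lu-lilotomab satetraxetan (600 MBq/mg), washed and seeded (3000 cells/well) on 384-well plates pre-printed with the Selleck Cambridge Cancer Compound library. Viability was read by RealTime-Glo luminescence on days 3-6 after seeding. Effect = 1 - RLU/mean RLU of the 48 untreated no-drug control wells per plate; Bliss score = (M-E)/(1-Fa), with E the expected Bliss-additive effect.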
Compound,"growth inhibition by drug alone (10 nM, time (day): 3)","growth inhibition by drug alone (10 nM, time (day): 4)","growth inhibition by drug alone (10 nM, time (day): 5)","growth inhibition by drug alone (10 nM, time (day): 6)","growth inhibition by drug alone (1000 nM, time (day): 3)","growth inhibition by drug alone (1000 nM, time (day): 4)","growth inhibition by drug alone (1000 nM, time (day): 5)","growth inhibition by drug alone (1000 nM, time (day): 6)"
Nc1nc(Cl)nc2c1ncn2[C@H]1C[C@H](O)[C@@H](CO)O1 [Cladribine],-0.0123,-0.0135,-0.0163,0.0971,0.943,0.966,0.98,0.987
COc1ncc(-c2ccc3nccc(-c4ccnnc4)c3c2)cc1NS(=O)(=O)c1ccc(F)cc1F,0.726,0.786,0.81,0.821,0.87,0.935,0.961,0.972
COc1ccc(S(=O)(=O)Nc2cccnc2Nc2ccc(O)cc2)cc1,0.0231,-0.0101,-0.0159,0.0329,0.889,0.918,0.932,0.948
Nc1ccccc1NC(=O)c1ccc(CNc2nccc(-c3cccnc3)n2)cc1 [Mocetinostat (MGCD0103)],0.00982,0.0102,0.0298,0.152,0.868,0.878,0.889,0.91
O=C(/C=C/c1cccnc1)NCCCCC1CCN(C(=O)c2ccccc2)CC1,0.935,0.894,0.825,0.783,0.982,0.985,0.984,0.985
